Several values for one entry are separate records, joined by “and”; a condition that tells them apart may be missing. Equal entries are not always repeated. In all, about 5,500 compounds went through this assay and about 2,000 (36%) were called active. Roughly 18% stayed inconclusive and do not appear here. No stated cut-off is given here; in the data, active means normalized growth mostly below about 0.91 (no sharp cut-off); inconclusive means no clear call, values can overlap the other calls; inactive means mostly above about 0.92. The list shows a part of the results.
Experiment: chemical genetic growth profiling, strain panel (AID 1159580);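 further: tested at 20 µM; growth read once vehicle control cultures reached saturation at 30 °C; 1 = growth at the plate median or of vehicle wells; lower values mean less growth of the strain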
Conditions: S. cerevisiae deletion strains, growth OD

Measured: normalized growth

COc1cc([C@@H]2c3cc4c(cc3[C@H](O)[C@H]3COC(=O)[C@@H]23)OCO4)cc(OC)c1OC
inactive: locus YAL021C, strain ccr4, hits give low values 1 | locus YAL026C, strain drs2, hits give low values 1.03 | locus YAL030W, strain snc1, hits give low values 1.02 | locus YBL061C, strain skt5, hits give low values 1 | locus YBR009C, strain hhf1, hits give low values 1 | locus YBR021W, strain FUR4, hits give low values 1.04 | locus YBR023C, strain chs3, hits give low values 1.02 | locus YBR171W, strain sec66, hits give low values 1.02 | locus YBR229C, strain ROT2, hits give low values 1 | locus YBR231C, strain swc5, hits give low values 1.02 | locus YBR279W, strain paf1, hits give low values 1.02 | locus YCL011C, strain gbp2, hits give low values 1.02 | locus YCL016C, strain dcc1, hits give low values 1.01 | locus YCL029C, strain bik1, hits give low values 0.983 | locus YCL069W, strain vba3, hits give low values 1.02 | locus YCR088W, strain abp1, hits give low values 1.02 | locus YDL005C, strain med2, hits give low values 1.02 | locus YDL035C, strain GPR1, hits give low values 0.991 | locus YDL040C, strain nat1, hits give low values 1.02 | locus YDL074C, strain BRE1, hits give low values 0.949 | locus YDL101C, strain DUN1, hits give low values 1.01 | locus YDL134C, strain PPH21, hits give low values 1.03 | locus YDL185W, strain tfp1, hits give low values 0.945 | locus YDL192W, strain arf1, hits give low values 1.01 | locus YDR001C, strain nth1, hits give low values 1.02 | locus YDR069C, strain doa4, hits give low values 1.03 | locus YDR101C, strain arx1, hits give low values 0.98 | locus YDR137W, strain rgp1, hits give low values 1.05 | locus YDR159W, strain sac3, hits give low values 1.03 | locus YDR162C, strain NBP2, hits give low values 1.01 | locus YDR195W, strain ref2 1.04 | locus YDR297W, strain sur2, hits give low values 1.03 | locus YDR318W, strain mcm21, hits give low values 0.999 | locus YDR334W, strain swr1, hits give low values 1.02 | locus YDR335W, strain msn5, hits give low values 1.02 | locus YDR388W, hits give low values 0.988 | locus YDR392W, strain spt3, hits give low values 0.989 | locus YDR502C, strain sam2, hits give low values 0.989 | locus YEL003W, strain gim4, hits give low values 1.02 | locus YEL037C, strain rad23, hits give low values 1.01 | locus YEL061C, strain CIN8 (second series), hits give low values 1.02 | locus YEL061C, strain CIN8, hits give low values 1.01 | locus YER015W, strain faa2, hits give low values 1.02 | locus YER016W, strain bim1, hits give low values 1.02 | locus YER110C, hits give low values 0.98 | locus YER111C, strain swi4, hits give low values 1.01 | locus YER155C, strain BEM2 (second series), hits give low values 1.02 | locus YER155C, strain BEM2, hits give low values 0.986 | locus YER167W, strain BCK2, hits give low values 1 | locus YFR010W, strain ubp6, hits give low values 1.02 | locus YGL078C, strain dbp3, hits give low values 0.972 | locus YGL086W, strain mad1, hits give low values 0.983 | locus YGL167C, strain pmr1, hits give low values 1.02 | locus YGL173C, strain kem1, hits give low values 1.02 | locus YGL227W, strain vid30, hits give low values 1.03 | locus YGL240W, strain doc1, hits give low values 1.03 | locus YGL248W, strain PDE1, hits give low values 1.03 | locus YGL253W, strain hxk2, hits give low values 1.02 | locus YGR135W, strain pre9, hits give low values 1.02 | locus YGR229C, strain SMI1, hits give low values 1.02 | locus YGR252W, strain gcn5, hits give low values 1.17 | locus YHR013C, strain ard1, hits give low values 1.03 | locus YHR027C, strain rpn1, hits give low values 1.02 | locus YHR030C, strain SLT2, hits give low values 0.987 and 0.98 | locus YHR079C, strain IRE1 (second series), hits give low values 0.983 | locus YHR079C, strain IRE1, hits give low values 0.983 | locus YHR094C, strain hxt1, hits give low values 0.999 | locus YHR129C, strain ARP1, hits give low values 1.01 | locus YHR142W, strain chs7, hits give low values 1.03 | locus YHR200W, strain rpn10, hits give low values 0.976 | locus YIL066C, strain RNR3, hits give low values 1.01 | locus YIL073C, strain SPO22, hits give low values 0.961 | locus YIL125W, strain kgd1, hits give low values 0.994 | locus YIR030C, strain dcg1, hits give low values 0.995 | locus YJL092W, strain hpr5, hits give low values 1.02 | locus YJL095W, strain BCK1 (second series), hits give low values 1.02 | locus YJL095W, strain BCK1, hits give low values 1.05 and 0.988 | locus YJL115W, strain asf1, hits give low values 1.04 | locus YJL129C, strain trk1, hits give low values 1.04 | locus YJL134W, strain LCB3, hits give low values 0.986 | locus YJL154C, strain vps35, hits give low values 1.01 | locus YJL164C, strain tpk1, hits give low values 1 | locus YJL166W, strain qcr8, hits give low values 1.03 | locus YJL168C, strain set2, hits give low values 0.989 | locus YJL187C, strain SWE1 (second series), hits give low values 1.01 | locus YJR043C, strain POL32, hits give low values 1.01 | locus YJR066W, strain TOR1, hits give low values 0.917
